# Test results: PubChem BioAssay (Tox21)
# Records with an inconclusive call do not appear. Entries that show only a call come without a potency. Active and inactive are the calls of the source. Calls come from the whole dose curve; as a rule, active = well fitted cell-killing curve with a large enough effect in the repeat runs; inconclusive = weak or mixed curves, or effect the other way; inactive = no such curve, though single readings can be large or run the other way.
# Assay: qHTS assay to identify small molecule agonists of the vitamin D receptor (VDR) signaling pathway - cell viability counter screen (AID 743224)
# Settings: VDR-bla HEK293T viability, CellTiter-Glo luminescence, 16 h; series mostly up to 62.6 µM
# Summary of the method: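 Plated VDR-bla cells (4 h, 37C) received compound, incubated 16 h, then LiveBLAzer substrate 2 h RT; CellTiter-Glo added afterwards, luminescence read at 30 min.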
# Note: nearly all actives have a fitted effect of over 50% in size.
# Potency is the fitted concentration of half-maximal effect.
SMILES,Potency,"activity change, negative = cytotoxicity"
COC(=O)C1=C(C)NC(C)=C(C(=O)OCCN2CCN(C(c3ccccc3)c3ccccc3)CC2)C1c1cccc([N+](=O)[O-])c1 (stereo not given),inactive,–
CCCC[P+](C)(CCCC)CCCC,inactive,–
CC[N+](CC)(CC)CCOC(=O)C(C1CCCC1)C1CCCC1,inactive,–
O=C1C(c2[nH]c3ccc(S(=O)(=O)O)cc3c2O)=Nc2ccc(S(=O)(=O)O)cc21,inactive,–
CCO[C@@H]1O[C@H](C(COCc2ccccc2)OCc2ccccc2)[C@H](OCc2ccccc2)[C@H]1O (stereo not given in full),inactive,–
O=C(O)c1cc(O)c2ccccc2c1O,38.9 µM (active),–
O=C(O)c1cccc(C(F)(F)F)c1,inactive,–
COc1ccc(-c2coc3cc(O)ccc3c2=O)cc1,inactive,–
NC(=S)NC(N)=S,inactive,–
CC(C)(C)CC(C)(C)c1ccc(Nc2ccc(C(C)(C)CC(C)(C)C)cc2)cc1,–,10.9% [at 5.95 µM] (inactive)
CC(C)=CCC1=C(O)c2ccccc2C(=O)C1=O,inactive,–
O=C(Oc1ccccc1)Oc1ccccc1,inactive,–
Cc1ccc(-c2ccccc2)cc1,inactive,–
CCCCNS(=O)(=O)c1ccc(C)cc1,inactive,–
Clc1sc(Cl)c(Cl)c1Cl,inactive,–
CCCc1ccc(OCC(=O)N2CCN(C(=O)COc3ccc(CCC)cc3OC)CC2)c(OC)c1,inactive,–
COc1cc(S(=O)(=O)O)c(C)cc1N=Nc1c(O)ccc2cc(S(=O)(=O)O)ccc12,inactive,–
O=C(O)CCN(C1(C(=O)NO)CCCC1)S(=O)(=O)c1ccc(Oc2ccc(F)cc2)cc1,inactive,–
O=[N+]([O-])c1cccc(C(F)(F)F)c1,inactive,–
CC1=Nc2ccccc2C1(C)C,inactive,–
COc1cc(/C=C/c2ccccc2)oc(=O)c1,inactive,–
CN(C)Cc1cc(C(C)(C)C)c(O)c(C(C)(C)C)c1,inactive,–
O=c1[nH]c(=O)n([C@H]2C[C@H](O)[C@@H](CO)O2)cc1F,inactive,–
C=C(CC)C(=O)c1ccc(OCC(=O)O)c(Cl)c1Cl,inactive,–
Nc1ccc(Oc2ccc(Cl)cc2)cc1,inactive,–
CN(C)CCN1CCN(c2cccc(Cl)c2)C1=O,inactive,–
COC(=O)c1ccccc1OC,inactive,–
CNC(=O)c1ccccc1Sc1ccc2c(/C=C/c3ccccn3)n[nH]c2c1,29.8 µM (active),–
O=C1CCc2cc(OCCCCc3nnnn3C3CCCCC3)ccc2N1,inactive,–
CCC(C)[O-].CCC(C)[O-].CCOC(=O)/C=C(/C)[O-].[Al+3],inactive,–

# Assay: qHTS assay to identify small molecule antagonists of the vitamin D receptor (VDR) signaling pathway - cell viability counter screen (AID 743225)
# Settings: VDR-bla HEK293T viability, CellTiter-Glo luminescence, 16 h; series mostly up to 61 µM
# Summary of the method: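 Cytotoxicity counter screen read by CellTiter-Glo luminescence (30 min, room temperature) in the same wells as the VDR-bla antagonist readout. HEK 293T VDR-UAS-bla cells had 16 h at 37C with compound and 3 nM (final) 1-alpha,25-dihydroxyvitamin D3, then 2 h with FRET substrate.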
SMILES,Potency,"viability change, negative = cytotoxic"
COC(=O)C1=C(C)NC(C)=C(C(=O)OCCN2CCN(C(c3ccccc3)c3ccccc3)CC2)C1c1cccc([N+](=O)[O-])c1 (stereo not given),inactive,–
CCCC[P+](C)(CCCC)CCCC,inactive,–
CC[N+](CC)(CC)CCOC(=O)C(C1CCCC1)C1CCCC1,inactive,–
O=C1C(c2[nH]c3ccc(S(=O)(=O)O)cc3c2O)=Nc2ccc(S(=O)(=O)O)cc21,inactive,–
CCO[C@@H]1O[C@H](C(COCc2ccccc2)OCc2ccccc2)[C@H](OCc2ccccc2)[C@H]1O (stereo not given in full),inactive,–
O=C(O)c1cccc(C(F)(F)F)c1,inactive,–
COc1ccc(-c2coc3cc(O)ccc3c2=O)cc1,inactive,–
CC(C)(C)CC(C)(C)c1ccc(Nc2ccc(C(C)(C)CC(C)(C)C)cc2)cc1,–,20.6% [at 6.95 µM] (inactive)
O=C(Oc1ccccc1)Oc1ccccc1,inactive,–
CCCCNS(=O)(=O)c1ccc(C)cc1,inactive,–
Clc1sc(Cl)c(Cl)c1Cl,inactive,–
Cc1ccc(O)c(O)c1,inactive,–
CCCc1ccc(OCC(=O)N2CCN(C(=O)COc3ccc(CCC)cc3OC)CC2)c(OC)c1,inactive,–
COc1cc(S(=O)(=O)O)c(C)cc1N=Nc1c(O)ccc2cc(S(=O)(=O)O)ccc12,inactive,–
O=C(O)CCN(C1(C(=O)NO)CCCC1)S(=O)(=O)c1ccc(Oc2ccc(F)cc2)cc1,inactive,–
O=[N+]([O-])c1cccc(C(F)(F)F)c1,inactive,–
CC1=Nc2ccccc2C1(C)C,inactive,–
OCCN1CCN(CCCN2c3ccccc3Sc3ccc(C(F)(F)F)cc32)CC1,23.9 µM (active),–
COc1cc(/C=C/c2ccccc2)oc(=O)c1,inactive,–
O=c1[nH]c(=O)n([C@H]2C[C@H](O)[C@@H](CO)O2)cc1F,inactive,–
C=C(CC)C(=O)c1ccc(OCC(=O)O)c(Cl)c1Cl,inactive,–
CCCCCCCCCCCCOC(=O)c1ccc(O)cc1,inactive,–
Nc1ccc(Oc2ccc(Cl)cc2)cc1,inactive,–
CN(C)CCN1CCN(c2cccc(Cl)c2)C1=O,inactive,–
COC(=O)c1ccccc1OC,inactive,–
O=C(O)O,–,-0.215% [at 6.95 µM] (inactive)
CNC(=O)c1ccccc1Sc1ccc2c(/C=C/c3ccccn3)n[nH]c2c1,23.9 µM (active),–
O=C1CCc2cc(OCCCCc3nnnn3C3CCCCC3)ccc2N1,inactive,–
COC1=C(OC)C(=O)C(CCCCCCCCCCO)=C(C)C1=O,23.9 µM (active),–
CCC(C)[O-].CCC(C)[O-].CCOC(=O)/C=C(/C)[O-].[Al+3],inactive,–
